Records with an inconclusive call do not appear. Activity calls are given as the source filed them. Unless noted, calls follow the shape of the full dose curve.
Tests used:
[1] = Nuclear factor erythroid 2-related factor 2/antioxidant responsive element (Nrf2/ARE) small molecule agonists: qHTS cell viability counter screen in human keratinocytes (AID 1919968; active = well fitted curve in the direction sought with a large enough effect in the repeat runs; an effect the other way counts as inactive or inconclusive; also: nearly all actives have a fitted effect of over 55% in size)
How it was run: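 After a 5 h attachment period, ARE-reporter keratinocytes were dosed with compounds in DMSO and then cultured 23 h at 37 C. Cell viability came from CellTiter-Fluor signal read after a further 1 h.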

[2] = Nuclear factor erythroid 2-related factor 2/antioxidant responsive element (Nrf2/ARE) small molecule agonists: luciferase reporter gene qHTS assay in human keratinocytes (AID 1919969); also: nearly all actives have a fitted effect of over 35% in size
[3] = biological target: Gonadotropin-releasing hormone receptor (Homo sapiens) (UniProt P30968); experiment: Human gonadotropin-releasing hormone receptor (GnRHR) small molecule agonists, calcium flux assay in GnRHR-HEK293 cells (AID 1920063); also: nearly all actives have a fitted effect of over 35% in size
How it was run: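 We seeded human GnRHR-expressing HEK293 cells for 18 hours, loaded them with calcium dye for an hour at 37 C, added test compounds, and recorded fluorescence intensity kinetically for three minutes.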

[4] = biological target: KiSS-1 receptor (Homo sapiens) (UniProt Q969F8); experiment: Human kisspeptin (KISS1R) small molecule agonists, calcium flux assay in KISS1R-HEK293 cells (AID 1920064; active = well fitted curve in the direction sought with a large enough effect in the repeat runs; an effect the other way counts as inactive or inconclusive)
How it was run: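 Kinetic calcium assay, 1 s sampling over 3 min at Ex/Em 480/540, in HEK293 cells engineered with human KISS1R; compounds delivered in DMSO after 1 h dye loading.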

[5] = G protein-coupled receptor (GPCR) small molecule agonists, calcium flux assay: HEK293 wild type cell line counter screen (AID 1920065)
How it was run: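 Calcium-sensitive dye, loaded 1 h at 37 C into cells cultured 18 h, reports compound-evoked calcium release as fluorescence (Ex/Em 480/540), measured over 3 min. Agonist mode; 15-point titrations, triplicate.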

[6] = p53 small molecule agonists, cell-based qHTS assay with human liver microsomes (AID 1963577);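 also: p53 response element beta-lactamase reporter cells with liver microsomes plus NADPH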
How it was run: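 Metabolically competent format: test substances, human liver microsomes and NADPH (both 0.5 mg/mL final) incubated with p53RE-bla cells 16 h at 37 C. Beta-lactamase reporter signal then quantified by fluorescence.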

[7] = p53 small molecule agonists, cell-based qHTS assay with rat liver microsomes (AID 1963578)
How it was run: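 Each plate received p53RE-bla cells, then compound, then rat liver microsomes and NADPH (both 0.5 mg/mL final). Plates were held 16 h at 37 C, and beta-lactamase activity was detected with LiveBLAzer over 2 h.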

[8] = p53 small molecule agonists, cell-based qHTS assay with human liver microsomes: qHTS cell viability counter screen (AID 1963579); also: nearly all actives have a fitted effect of over 45% in size
How it was run: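 Tox21 library compounds, delivered from DMSO stocks, were tested on p53RE-bla cells together with 0.5 mg/mL human liver microsomes and 0.5 mg/mL NADPH (final) over 16 h at 37 C; CellTiter-Glo luminescence served as the cytotoxicity measure.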

[9] = p53 small molecule agonists, cell-based qHTS assay with rat liver microsomes: qHTS cell viability counter screen (AID 1963580); also: nearly all actives have a fitted effect of over 45% in size
How it was run: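 p53RE-bla HCT-116 cells were exposed 16 h at 37 C to compounds with rat liver microsomes (0.5 mg/mL) and NADPH (0.5 mg/mL). Viability was measured in the same wells as ATP content by CellTiter-Glo luminescence.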

[10] = p53 small molecule agonists, cell-based qHTS assay: qHTS cell viability counter screen (AID 1963581); also: nearly all actives have a fitted effect of over 45% in size
How it was run: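 Following 5 h attachment, HCT-116 p53RE-bla cells took up compound for 16 h at 37 C; the reporter was read with B/G FRET substrate (2 h RT), and viability then via CellTiter-Glo ATP luminescence.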

[11] = p53 small molecule agonists, cell-based qHTS assay (AID 1963582; active = well fitted activation curve with a large enough effect in the signal ratio in the repeat runs, not every such curve was filed as active; the % refers to the signal ratio)
How it was run: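 In this cell-based concentration-response screen, a p53 response element drives beta-lactamase; cells received DMSO-borne compounds after 5 h culture and were incubated a further 16 h before FRET substrate development.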

[12] = biological target: 5-hydroxytryptamine receptor 2A (Homo sapiens) (UniProt P28223); experiment: 5-hydroxytryptamine receptor 2A (HTR2A) small molecule antagonists, cell-based qHTS assay (AID 1963586); also: nearly all actives have a fitted effect of over 45% in size
How it was run: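 Antagonist-mode intracellular calcium assay: DOI (4 nM) added after 5 min compound pre-incubation at room temperature to dye-loaded HTR2A-CHO cells. Fluorescence followed for 3 min, sampled every second.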

[13] = biological target: 5-hydroxytryptamine receptor 2A (Homo sapiens) (UniProt P28223); experiment: 5-hydroxytryptamine receptor 2A (HTR2A) small molecule agonists, cell-based qHTS assay (AID 1963587); also: nearly all actives have a fitted effect of over 30% in size
How it was run: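 CHO cells stably expressing human HTR2A, plated 18 h, loaded with calcium dye 1 h at 37 C. Agonist mode: compounds added and intracellular calcium fluorescence recorded kinetically for 2 min at 1 sec intervals.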

[14] = biological target: Muscarinic acetylcholine receptor M1 (Homo sapiens) (UniProt P11229); experiment: Cholinergic receptor muscarinic 1 (CHRM1) small molecule antagonists, cell-based qHTS assay (AID 1963588); also: nearly all actives have a fitted effect of over 40% in size
How it was run: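 CHRM1-CHO calcium-flux assay, antagonist mode. Cells were seeded 18 h, dye-loaded 1 h at 37 C and given compound for 5 min at RT, then acetylcholine was added at 50nM. FDSS fluorescence was read 3 min; 15 concentrations, three runs.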

[15] = cAMP Responsive Elements (CRE) small molecule antagonists, cell-based qHTS assay (AID 1963591; active = well fitted inhibition curve with a large enough effect in the signal ratio in the repeat runs, not every such curve was filed as active; the % refers to the signal ratio)
How it was run: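 HEK293T cells carrying a CRE-driven beta-lactamase reporter receive compound and NKH477 (0.25 uM final) for 3 h. Fluorescence from LiveBLAzer B/G FRET substrate is read after 2 h at room temperature.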

[16] = biological target: Beta-2 adrenergic receptor (Homo sapiens) (UniProt P07550); experiment: Adrenergic beta2 receptor (ADRB2) small molecule antagonists, cell-based qHTS assay (AID 1963592); also: series mostly up to about 92 µM; nearly all actives have a fitted effect of over 50% in size
How it was run: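 Cells (CHO, stable ADRB2 overexpression) incubated 18-20hr at 37C; compounds added from DMSO; agonist mix (1nM isoproterenol, 100uM IBMX, 25uM Ro-20-1724) added; 0.5hr RT; d2-cAMP and anti-cAMP-cryptate added; 1hr RT; 665/615 nm read.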

[17] = biological target: Beta-2 adrenergic receptor (Homo sapiens) (UniProt P07550); experiment: Adrenergic beta2 receptor (ADRB2) small molecule agonists, cell-based qHTS assay (AID 1963593);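 also: CHO cells stably overexpressing human ADRB2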
How it was run: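 CHO cells stably over-expressing ADRB2 were plated overnight at 37C, then dosed with compounds plus a stimulation mix containing 100uM IBMX and 25uM Ro-20-1724 for 0.5hr at room temperature. cAMP was measured by HTRF competition, 1hr.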

[18] = biological target: D(2) dopamine receptor (Homo sapiens) (UniProt P14416); experiment: Dopamine D2 receptor (DRD2) small molecule agonists, cell-based qHTS assay (AID 1963594); also: nearly all actives have a fitted effect of over 35% in size
How it was run: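 HEK293 cells stably expressing human DRD2, pre-treated with PDE inhibitor Ro20-1724 (0.1 mM final) and compound 10 min at room temperature, then stimulated with NKH477 (200nM […]) for 30 min. cAMP read by HTRF (665/620 nm).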

[19] = biological target: D(2) dopamine receptor (Homo sapiens) (UniProt P14416); experiment: Dopamine D2 receptor (DRD2) small molecule antagonists, cell-based qHTS assay (AID 1963595; active = well fitted inhibition curve with a large enough effect in the signal ratio in the repeat runs, with a control signal flat; the % refers to the signal ratio)
How it was run: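 HEK293 cells stably expressing DRD2 were preincubated with 0.1 mM Ro20-1724, then with compound for 10 min at room temperature. Cells were stimulated with 200 nM NKH477 plus 12 nM quinpirole for 30 min, and cAMP was read by HTRF.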

[20] = biological target: Muscarinic acetylcholine receptor M1 (Homo sapiens) (UniProt P11229); experiment: Cholinergic receptor muscarinic 1 (CHRM1) small molecule agonists, cell-based qHTS assay (AID 1963589); also: nearly all actives have a fitted effect of over 35% in size
How it was run: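 Measures agonist-induced intracellular calcium rise. Stable human CHRM1 CHO line, 1 h dye load at 37 C, compounds from DMSO, kinetic fluorescence read.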

Measured: Potency

Chain of Beta-2 adrenergic receptor (Homo sapiens) (P07550 whole entry, looked up): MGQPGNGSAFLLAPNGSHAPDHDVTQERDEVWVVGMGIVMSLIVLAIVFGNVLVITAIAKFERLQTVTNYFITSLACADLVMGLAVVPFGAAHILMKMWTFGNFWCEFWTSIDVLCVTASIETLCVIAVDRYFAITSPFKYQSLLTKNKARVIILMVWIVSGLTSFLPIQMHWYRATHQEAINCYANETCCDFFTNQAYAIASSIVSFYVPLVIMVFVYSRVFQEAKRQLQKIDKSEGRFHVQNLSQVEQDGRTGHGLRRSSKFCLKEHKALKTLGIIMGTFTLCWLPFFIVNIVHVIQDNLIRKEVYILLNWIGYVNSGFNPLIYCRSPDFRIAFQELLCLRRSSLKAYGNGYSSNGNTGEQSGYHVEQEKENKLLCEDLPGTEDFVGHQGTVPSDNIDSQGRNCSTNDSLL
Chain of Muscarinic acetylcholine receptor M1 (Homo sapiens) (P11229 whole entry, looked up): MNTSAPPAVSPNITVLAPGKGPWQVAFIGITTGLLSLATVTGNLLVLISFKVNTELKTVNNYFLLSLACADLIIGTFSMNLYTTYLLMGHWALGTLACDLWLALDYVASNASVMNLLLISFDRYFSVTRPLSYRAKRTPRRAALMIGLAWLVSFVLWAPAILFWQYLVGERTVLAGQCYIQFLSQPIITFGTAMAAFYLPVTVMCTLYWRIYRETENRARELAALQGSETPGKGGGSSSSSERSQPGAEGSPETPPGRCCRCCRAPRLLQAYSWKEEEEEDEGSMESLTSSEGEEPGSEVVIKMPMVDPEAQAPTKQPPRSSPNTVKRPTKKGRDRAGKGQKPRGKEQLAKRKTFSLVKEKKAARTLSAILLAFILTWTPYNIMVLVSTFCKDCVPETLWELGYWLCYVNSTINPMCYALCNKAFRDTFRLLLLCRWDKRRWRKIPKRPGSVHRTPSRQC
Chain of Gonadotropin-releasing hormone receptor (Homo sapiens) (P30968 whole entry, looked up): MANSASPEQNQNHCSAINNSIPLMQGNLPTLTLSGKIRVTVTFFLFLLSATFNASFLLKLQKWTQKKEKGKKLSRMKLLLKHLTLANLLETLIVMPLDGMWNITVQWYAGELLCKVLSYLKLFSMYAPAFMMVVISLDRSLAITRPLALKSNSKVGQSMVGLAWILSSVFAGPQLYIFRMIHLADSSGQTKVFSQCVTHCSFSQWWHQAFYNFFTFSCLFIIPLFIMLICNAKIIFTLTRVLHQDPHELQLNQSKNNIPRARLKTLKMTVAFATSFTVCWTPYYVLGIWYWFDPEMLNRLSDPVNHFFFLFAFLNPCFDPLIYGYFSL
Chain of KiSS-1 receptor (Homo sapiens) (Q969F8 whole entry, looked up): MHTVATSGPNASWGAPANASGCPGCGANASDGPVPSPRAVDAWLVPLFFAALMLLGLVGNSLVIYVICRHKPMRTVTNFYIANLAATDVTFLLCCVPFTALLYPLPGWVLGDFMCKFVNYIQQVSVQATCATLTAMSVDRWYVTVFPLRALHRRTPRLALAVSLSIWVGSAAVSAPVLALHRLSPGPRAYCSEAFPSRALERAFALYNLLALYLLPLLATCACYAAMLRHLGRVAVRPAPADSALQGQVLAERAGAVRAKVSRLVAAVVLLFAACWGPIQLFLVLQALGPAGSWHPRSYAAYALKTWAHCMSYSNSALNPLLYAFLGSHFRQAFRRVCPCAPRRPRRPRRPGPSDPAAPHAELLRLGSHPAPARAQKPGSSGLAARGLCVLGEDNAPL
Chain of 5-hydroxytryptamine receptor 2A (Homo sapiens) (P28223 whole entry, looked up): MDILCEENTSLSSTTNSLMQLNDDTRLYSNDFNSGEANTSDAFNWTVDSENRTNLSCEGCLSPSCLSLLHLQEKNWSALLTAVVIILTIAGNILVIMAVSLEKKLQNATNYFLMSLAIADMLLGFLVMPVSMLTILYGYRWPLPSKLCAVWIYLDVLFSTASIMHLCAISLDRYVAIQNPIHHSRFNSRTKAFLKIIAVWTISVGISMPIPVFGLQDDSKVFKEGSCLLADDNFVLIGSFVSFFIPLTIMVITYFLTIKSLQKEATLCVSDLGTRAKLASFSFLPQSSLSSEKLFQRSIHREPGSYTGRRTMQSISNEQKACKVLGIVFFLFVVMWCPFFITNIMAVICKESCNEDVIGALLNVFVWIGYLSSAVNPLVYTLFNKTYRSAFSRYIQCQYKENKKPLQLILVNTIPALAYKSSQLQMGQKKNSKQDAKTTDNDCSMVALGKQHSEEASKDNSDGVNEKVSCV
Chain of D(2) dopamine receptor (Homo sapiens) (P14416 whole entry, looked up): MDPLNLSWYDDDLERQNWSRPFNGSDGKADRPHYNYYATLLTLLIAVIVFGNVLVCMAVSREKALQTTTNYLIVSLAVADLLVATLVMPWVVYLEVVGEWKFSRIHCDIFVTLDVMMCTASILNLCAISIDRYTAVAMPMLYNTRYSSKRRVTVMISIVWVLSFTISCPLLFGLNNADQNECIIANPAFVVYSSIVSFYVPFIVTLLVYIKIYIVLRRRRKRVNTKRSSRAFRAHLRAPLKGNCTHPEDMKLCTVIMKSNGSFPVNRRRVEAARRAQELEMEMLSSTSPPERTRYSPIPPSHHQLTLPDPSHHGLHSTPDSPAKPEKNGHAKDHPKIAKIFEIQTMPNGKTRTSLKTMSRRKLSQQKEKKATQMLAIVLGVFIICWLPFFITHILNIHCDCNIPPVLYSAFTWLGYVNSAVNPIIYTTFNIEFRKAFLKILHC

CCSC(=O)N(CC(C)C)CC(C)C
not listed: [20]
inactive: all other assays above

CC(C=O)c1ccccc1 (stereo not given)
not listed: [14]
inactive: all other assays above

Nc1nccs1
not listed: [14] | [19]
inactive: all other assays above

CCN(CC)S(=O)(=O)c1ccc(C(=O)O)cc1
not listed: [14]
inactive: all other assays above

CC(=O)OCCN(CCOC(C)=O)c1ccc(N=Nc2ccc([N+](=O)[O-])cc2C#N)cc1
not listed: [18] | [20]
inactive: all other assays above

Cc1sccc1Br
not listed: [12]
inactive: all other assays above

CC(=O)OCCc1ccccc1
not listed: [12]
inactive: all other assays above

Cc1ccc(-c2ccccc2C#N)cc1
not listed: [13] | [18]
inactive: all other assays above

CCCCCCCC(OC)OC
not listed: [14] | [17]
inactive: all other assays above

CC1CC(O)CC(C)(C)C1 (stereo not given)
not listed: [12]
inactive: all other assays above

C[N+](C)(C)CC[N+]1(C)Cc2c(Cl)c(Cl)c(Cl)c(Cl)c2C1
not listed: [13]
inactive: all other assays above

COc1cccc(OC)c1O
not listed: [13] | [17]
inactive: all other assays above

COc1cc(OC)nc(O[C@H](C(=O)O)C(OC)(c2ccccc2)c2ccccc2)n1
not listed: [14] | [17] | [20]
inactive: all other assays above
